Data taken from PubChem BioAssay AID2314 (National Center for Advancing Translational Sciences (NCATS), 2010).
About 37,000 (12%) of roughly 300,000 compounds were called active. No stated cut-off is given here; in the data, active means max response mostly above about 13% (no sharp cut-off); inactive means mostly below about 14%. The entries come from a sample that favours actives as a whole.

experiment: Cycloheximide Counterscreen for Small Molecule Inhibitors of Shiga Toxin; conditions: cell reporter, cycloheximide protein synthesis inhibition counterscreen; active compounds read high; further: read at 38.3 µM for the half of the compounds with a filed dose; 0% is about no effect

SMILES	max response
COc1cc2c(cc1OC)CC1(CCCCC1)N=C2	-2.87% (inactive)
C=CCn1c(=S)[nH]c2scc(-c3ccco3)c2c1=O	-1.66% (inactive)
Cc1[nH][nH]c(=O)c1N=Nc1ccccc1	-2.86% (inactive)
Cc1ccc(S(=O)(=O)NNC(=O)/C=C/c2cccc(F)c2)cc1	-1.72% (inactive)
CCN(CC)c1ccc(/C=N/NC(=O)c2cnccn2)c(O)c1	28.1% (active)
O=[N+]([O-])c1cc(C(F)(F)F)ccc1NCCc1ccncc1	9.83% (inactive)
COc1ccc(C2(CNC(=O)C(c3ccccc3)c3ccccc3)CCOCC2)cc1OC	4.44% (inactive)
O=C(NC1CCN(C(=S)Nc2ccc(Cl)cc2)CC1)C1CCCCC1	-3.84% (inactive)
O=C(N/N=C/c1ccc(Cl)cc1)c1nc2ccc([N+](=O)[O-])cc2c(=O)[nH]1	-1.53% (inactive)
CCN1CCC2(CCN(Cc3cn[nH]c3-c3ccc(OC)c(F)c3)C2)C1 (stereo not given)	-2.52% (inactive)
Cc1ccc(C(=O)NCCNC(=O)c2cnccn2)cc1	-0.952% (inactive)
CC(C)c1cc(C(=O)N/N=C/C(Br)=C/c2ccccc2)n[nH]1	14.6% (active)
Cc1ccc(SC(CC(=O)c2ccc(C(C)(C)C)cc2)C(=O)O)cc1 (stereo not given)	7.94% (inactive)
CO/N=C(\N)c1ccc([N+](=O)[O-])cc1	0.264% (inactive)
S=C(Nc1cccnc1)Nc1ccccn1	-1.56% (inactive)
O=C(N/N=C/c1ccc(Cl)c(Cl)c1)c1ccc2nc[nH]c2c1	16.3% (active)
CN1CCN(Cc2nc3cc(NC(=O)COc4ccc([N+](=O)[O-])cc4)ccc3n2C)CC1	-3.77% (inactive)
Cc1ccc(CC(=O)Nc2cccc(C#N)c2)cc1	14.1% (inactive)
O=C(CSc1ccccc1)Nc1ccc(NC(=O)c2ccco2)cc1	16.6% (inactive)
CCOC(=O)c1cc(C)sc1NC(=O)C1CCC1	6.29% (inactive)
CCc1nc(Nc2ccc(NC(C)=O)cc2)c2oc3ccccc3c2n1	-3.08% (inactive)
FC(F)Oc1ccc(NC(=S)NCc2ccco2)cc1Cl	11.2% (inactive)
O=C(CNC(=O)c1ccc(F)cc1)c1ccccc1	30% (active)
Cc1ccc(C)c(NS(=O)(=O)c2cc(Br)cnc2N)c1	-1.97% (inactive)

SMILES	max response
COc1ccc(N/N=C2/CCCCC2=O)cc1	29.4% (inactive)
CC(NC(=S)NC1CCCCC1)C(c1ccccc1)N1CCOCC1 (stereo not given)	0.505% (inactive)
CCn1c(CNc2ccc(OC)cc2)nnc1SCC(=O)c1ccc(OC)cc1	25.8% (active)
Cn1c(=O)c(C(=O)Nc2ncccn2)c(O)c2ccccc21	17.3% (active)
Cc1ccccc1C1CC(c2cccs2)=NN1S(C)(=O)=O (stereo not given)	-1.48% (inactive)
CN(C(=O)c1cccc(OC2CCN(S(=O)(=O)N(C)C)CC2)c1)C1CCOC1 (stereo not given)	16.6% (inactive)
CSc1ccccc1NC(=O)Cc1ccc(Br)cc1	-3.62% (inactive)
Cc1ccc(NC(=O)CSCC(=O)NC2CCCCC2)cc1	1.06% (inactive)
CCc1cc2c(=O)c(-c3ccon3)c(N)oc2cc1OC	40.8% (active)
CCS(=O)(=O)n1nc(-c2ccccc2)nc1SCc1ccccc1	62.5% (active)
O=C1c2ccccc2-c2ncnc3c(N4CCOCC4)cc(N4CCOCC4)c1c23	-4.86% (inactive)
O=C(O)c1cc2c(cc1NC(=O)c1c(F)cccc1Cl)OCCCO2	-4.07% (inactive)
Cc1ccc(N2CC(C(=O)NCCS(=O)(=O)N3CCN(c4ccccc4)CC3)CC2=O)cc1 (stereo not given)	1.37% (inactive)
Cc1ccnc(NS(=O)(=O)c2ccc(NC(=O)c3oc4ccc(F)cc4c3C)cc2)n1	-2.51% (inactive)
CN1OC(COC(=O)c2ccc(Cl)cc2)CC1c1ccccc1 (stereo not given)	66.4% (active)
CC(C)CNC(=S)Nc1ccc(F)cc1	-3.91% (inactive)
COc1ccc(-c2noc(CN(C)S(=O)(=O)c3ccc(C)cc3)n2)cc1	-2.54% (inactive)
CN(C)CCCn1c(SCc2ccc(Cl)cc2)nnc1-c1ccncc1	-2.48% (inactive)
Cc1ccc(SCCC(=O)Nc2cc(C)on2)cc1	5.3% (inactive)
O=C1NC(Nc2nc3ccccc3s2)(C(F)(F)F)C(=O)N1C1CCCCC1 (stereo not given)	0.879% (inactive)
CSc1cccc(NC(=O)CN2C(=O)COc3ccc(S(=O)(=O)N4CCOCC4)cc32)c1	-0.43% (inactive)
COc1cc(/C=N\NC(=O)CNC(=O)c2cccc([N+](=O)[O-])c2)ccc1O	2.84% (inactive)
Cc1ccccc1N1CC(C(=O)Nc2nnc(SCCC3OCCO3)s2)CC1=O (stereo not given)	0.819% (inactive)
CCOC(=O)Cc1csc(SCC(=O)NC(C)C23CC4CC(CC(C4)C2)C3)n1 (stereo not given)	-2.6% (inactive)

SMILES	max response
Cc1ccc(NS(=O)(=O)c2ccc3c(c2)n(C)c(=O)c(=O)n3C)c(C)c1	1.12% (inactive)
COC(=O)N/N=C/c1ccc(/C=N/NC(=O)OC)cc1	-2.42% (inactive)
CCN(C(=O)c1cc([N+](=O)[O-])ccc1NCc1cccnc1)c1ccccc1	-3.46% (inactive)
O=S(=O)(NCCc1csc(-c2ccccc2)n1)c1cccnc1	19.7% (active)
COc1ccc(S(=O)(=O)N(CC(=O)NCc2ccco2)c2ccc(F)cc2)cc1	-2.34% (inactive)
C/C(=N\NC(=O)c1ccc(C)cc1)C1C(=O)c2ccccc2C1=O	23.4% (active)
O=C(CSc1nnc(-c2c[nH]c3ccccc23)o1)c1ccccc1	8.16% (inactive)
COc1ccccc1NC1=NC(c2ccc(Cl)cc2)N=C(N)N1 (stereo not given)	2.63% (inactive)
COc1cccc(CNC(=O)C2CCCN(c3ncnc4c3nc3n4CCCCC3)C2)c1 (stereo not given)	-1.2% (inactive)
Cc1c(CCC(=O)N[C@@H](CC(C)C)C(=O)O)c(=O)oc2c(C)c3oc4c(c3cc12)CCCC4	-2.26% (inactive)
Cc1nc2ccccc2c2oc(C(=O)NCC3CCCO3)cc12 (stereo not given)	-1.07% (inactive)
CNC(=O)c1csc(Cc2c(Cl)sc3ccc(Cl)cc23)n1	-2.08% (inactive)
CC(NC(=O)Nc1ccccc1)c1ccccc1 (stereo not given)	14.1% (inactive)
Cc1cc(CNC(=O)c2cccc([N+](=O)[O-])c2)c2ccccc2n1	18.3% (inactive)
CC(=O)NC(=S)Nc1ccc(NC(=S)NC(=O)c2ccc([N+](=O)[O-])cc2)cc1	10.5% (inactive)
CCOc1ccc(CNC(=O)CCC(=O)N2CCSc3ccccc32)cc1	3.9% (inactive)
NC(=NC(=O)c1ccccc1)N1CCOCC1	-1.9% (inactive)
COc1ccc(CCNC(=O)C(=O)NCC2OCCN2S(=O)(=O)c2ccc(OC)c(C)c2)cc1 (stereo not given)	0.773% (inactive)
Cc1ccc2cc(/C=N/NC(=O)[C@@H]3CCCN3)c(Cl)nc2c1	12.2% (inactive)
Cc1nc(-c2ccc([N+](=O)[O-])cc2)c(-c2ccccc2)o1	-2.35% (inactive)
COc1ccc(NC(=O)c2cccc(Cl)c2)c[n+]1[O-]	-3.34% (inactive)
Fc1ccc2[nH]c3c(N4CCSCC4)ncnc3c2c1	5.04% (inactive)
Cc1ccccc1NC(=O)c1ccccc1	15.4% (active)
Cc1ccc(Nc2nc(-c3ccc(O)cc3O)cs2)nc1	50.9% (active)

SMILES	max response
CC(C)Sc1ncnc2c1cnn2-c1ccccc1	46.6% (active)
O=C(c1ccc2c(c1)N(Cc1ccc(F)cc1)C(=O)c1ccccc1S2(=O)=O)N1CCN(c2ccccn2)CC1	0.32% (inactive)
O=C(C1CCCO1)N(c1ccc(F)cc1)C1C=CS(=O)(=O)C1 (stereo not given)	-9.85% (inactive)
COc1ccc(CNC(=O)CN(C(=O)c2csnn2)c2cnc3ccccc3c2)cc1	-1.99% (inactive)
COc1ccc(OCc2ccc(-c3nc4ccccc4c(=O)n3N)o2)cc1	30.2% (active)
O=C(NC1C2CC3CC(C2)CC1C3)c1ccc(N2CCNCC2)c([N+](=O)[O-])c1 (stereo not given)	-2.96% (inactive)
COc1ccc(Nc2ncc(F)c(N3CCOCC3)n2)cc1	27.6% (active)
COc1cc(C(=O)OCc2ccc([N+](=O)[O-])cc2)cc(OC)c1OC	-1.24% (inactive)
O=C(Cn1c(N2CCN(C/C=C/c3ccccc3)CC2)nc2ccccc21)c1ccccc1	8.47% (inactive)
CN1CCN(c2nc(Nc3ccc(O)cc3)nc3ccccc23)CC1	-3.27% (inactive)
C=CCN(Cc1nc(-c2cc(OC)c3c(c2)OCO3)oc1C)C1CCS(=O)(=O)C1 (stereo not given)	-2.18% (inactive)
COc1ccc(-c2cn3ccsc3n2)cc1	42.7% (active)
C=CCSc1nc2c(c(=O)[nH]c(=O)n2C)n1Cc1ccccc1	-3.59% (inactive)
CCOc1ccc(NC(=O)C(C)N2C(=O)c3ccccc3C2=O)cc1 (stereo not given)	-2.64% (inactive)
CCOc1ccc(S(=O)(=O)Nc2ccc(OC)nc2)cc1	-3.62% (inactive)
CCN(CC)c1ccc2cc(C(N)=O)/c(=N\NC(=O)c3ccncc3)oc2c1	5.35% (inactive)
COc1ccc(/C=C2\CCc3ccccc3C2=O)c(OC)c1OC	35.6% (active)
Cc1ccc(C(=O)N/C(=C\c2cn(S(=O)(=O)N(C)C)c3ccccc23)C(=O)N2CCCC2)cc1	-4.36% (inactive)
COc1ccc(C(=O)Nc2cc(C)c(NC(=O)c3ccccc3OC)cn2)cc1	9.29% (inactive)
O=C(Nc1ccc(-c2csc(Nc3cccc(C(F)(F)F)c3)n2)cc1)c1cccc(C(F)(F)F)c1	-4.63% (inactive)
Cc1cc(C(=O)N/N=C/c2ccc(N3CCOCC3)cc2)c(C)o1	26.5% (active)
O=C(C1CCN(Cc2ccc(Cl)cc2)CC1)N1CCN(Cc2ccc3c(c2)OCO3)CC1	-1.07% (inactive)
O=C(CSc1ccc(-c2cccs2)nn1)Nc1ccccc1F	16.1% (inactive)
